VACV Venus inh: qHTS for Stage-Specific Inhibitors of Vaccinia Orthopoxvirus: Venus Reporter Primary qHTS; 0.46% of 330,000 active; Vaccinia virus Venus reporter expression, fluorescence; Potency, µM (highest dose often 36.5 µM), without a hit: at the top dose activity change, negative = inhibition, actives largely listed as inhibitors; AID 720580, 2013; calls by dose curve; tested in A549 cells; note: nearly all actives have a fitted effect of over 30% in size
AmpC inh detg: qHTS Inhibitors of AmpC Beta-Lactamase (assay with detergent); P00811; AmpC hydrolysis of nitrocefin, absorbance 480 nm, 0.01% Triton; Potency, µM (titrated, usually from 114 µM), inactives show top-dose activity change, negative = inhibition, usual class: inhibitors; 0.041% of 370,000 active; AID 485294, 2010;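 note: 0% = no-compound wells and -100% = no-enzyme wells; nearly all actives have a fitted effect of over 25% in size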
Target sequence (P00811 whole entry, looked up): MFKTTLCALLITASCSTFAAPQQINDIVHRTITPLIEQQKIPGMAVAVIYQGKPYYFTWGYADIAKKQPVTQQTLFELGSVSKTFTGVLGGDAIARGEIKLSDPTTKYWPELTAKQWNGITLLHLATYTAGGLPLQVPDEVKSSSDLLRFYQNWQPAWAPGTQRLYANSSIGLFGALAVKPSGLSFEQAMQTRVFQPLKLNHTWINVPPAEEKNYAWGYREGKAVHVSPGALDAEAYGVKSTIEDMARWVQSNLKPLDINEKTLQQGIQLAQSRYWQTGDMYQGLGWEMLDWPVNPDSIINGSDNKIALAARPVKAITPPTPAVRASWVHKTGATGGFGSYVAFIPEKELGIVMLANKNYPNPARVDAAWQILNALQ
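20 mM phosphate pH 7.0 + 0.01% (detergent screen) or 0.0001% Triton X-100; 5.3 nM AmpC reagent; cpd preinc 15 min RT; nitrocefin (800 uM stock) to start; A480 q20 s × 4 min; Activity was normalised to no-enzyme and no-compound control wells.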
AmpC inh no detg: qHTS Inhibitors of AmpC Beta-Lactamase (assay without detergent) | P00811 | AmpC nitrocefin hydrolysis, absorbance 480 nm, 0.0001% Triton | Potency, µM (titrated, usually from 57.1 µM), without a hit: at the top dose activity change, negative = inhibition, hits mostly inhibitors | 0.52% of 330,000 active | AID 485341, 2010;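 note: plate controls were no compound for no effect and no enzyme for full effect; nearly all actives have a fitted effect of over 20% in size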
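AmpC (5.3 nM in the dispensed reagent) in 20 mM phosphate pH 7.0 with 0.01% (detergent screen) or 0.0001% Triton X-100 was preincubated with compounds for 15 min at room temperature. Nitrocefin was then added from an 800 uM solution, and hydrolysis was followed at 480 nm.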
Vaccinia mCherry: qHTS for Stage-Specific Inhibitors of Vaccinia Orthopoxvirus: mCherry Reporter Primary qHTS. Vaccinia virus mCherry reporter infection, fluorescence. Potency, µM (doses to about 36.5 µM), without a hit: at the top dose activity change, negative = inhibition, most hits filed as inhibitors. 0.63% of 310,000 active. AID 720579, 2013; calls by dose curve; tested in A549 cells; note: nearly all actives have a fitted effect of over 35% in size
An asterisk follows results filed as active; i = inactive; ? = inconclusive; / = no result shown; ! = a repeat was not active. Compounds with a hit are over-represented: about 1.1% of the library has one in this group of screens. Unless noted, calls come from the whole dose curve; as a rule, active = well fitted curve in the direction sought with a large enough effect; inconclusive = small, poorly fitted or top-dose-only effect, or another doubt; inactive = no such curve, though single readings can be large; an effect the other way counts as inactive or inconclusive. Unless noted, % is set by controls: 0 for no effect and ±100 for the full control effect; potency is the fitted concentration of half-maximal effect.

SMILES | VACV Venus inh | AmpC inh detg | AmpC inh no detg | Vaccinia mCherry
Cc1cc(C(=O)N/N=C/c2ccc([N+](=O)[O-])s2)c2ccccc2n1 | 28µM* | -6% | -33% | 10µM*
Cc1c(C(=O)NCC(C)(C)N2CCOCC2)cnn1-c1ncc2c(n1)-c1ccccc1CC2 | -5% | / | / | 0%
Cc1ccnc2ccc(I)cc12 | -9% | / | / | -20%
COCCNc1nc(Oc2ccc(NC(C)=O)cc2)c2sc(-c3ccccc3)cc2n1 | ? | / | / | -14%
C=CCc1cccc(/C=N/NC(=O)CCCNc2ccc(C)cc2)c1O | ? | 5% | -29% | 13µM*
FC(F)Sc1ccc(NC(=S)NC(c2ccccc2)c2ccccc2)cc1 | / | 10% | 18µM* | /
Cc1ccc2nc(N(CCCN(C)C)C(=O)c3ccc(S(=O)(=O)N4CCc5ccccc5C4)cc3)sc2c1 | ? | 0% | 183% | ?
CCC1CN(Cc2c(C)nc3sccn23)Cc2cc(OC)ccc2O1 (stereo not drawn) | -4% | / | / | -19%
Cc1cc(C(=O)NCc2nc(-c3cccc(NC(=O)c4ccccc4)c3)oc2C)nc(C)n1 | -5% | / | / | -12%
CCCC(=O)NC(c1ccc2c(c1)OCO2)c1cc(Cl)c2cccnc2c1O (stereo not drawn) | ? | ? | -20% | 13µM*
COc1ccc(NC(=O)CC2C(=O)N(Cc3ccccc3)C(=S)N2CCN2CCOCC2)cc1 (stereo not drawn) | -20% | 4% | 137% | -7%
N=C1/C(=C\c2ccc(-c3cccc(C(=O)O)c3)o2)C(=O)N=C2SC=C(c3ccccc3)N12 | -11% | 56µM* | -38% | -11%
COc1ccc(C)cc1Nc1n[n+](-c2ccccc2)c(-c2c(Cl)cccc2Cl)s1 | 10µM* | -14% | 72% | ?
C=CCn1c2ccccc2c2nnc(SCCN3CCCCC3)nc21 | / | 2% | 7% | /
CCCC(=O)N1CCN(c2ccc(NC(=O)c3ccc([N+](=O)[O-])o3)cc2)CC1 | 10µM* | 3% | 3% | 10µM*
COc1cccc(/C=N/NC(=O)CNC(=O)/C=C\c2ccccc2)c1O | / | 2% | ? | /
CCc1nnc(NC(=O)CSc2ncnc3c2oc2ccccc23)s1 | -30% | -5% | 1% | -15%
O=C(CSc1ncnc2sc3c(c12)CCCCC3)NCc1ccco1 | -22% | 4% | -12% | -29%
COc1ccc(NC(=O)c2csc(Cc3ccc(Cl)cc3)n2)cc1 | / | -1% | -16% | /
Nc1ncc(S(=O)(=O)c2ccc([N+](=O)[O-])cc2)s1 | ? | / | / | 7.1µM*
COc1ccc(CC2C(=O)NC(C)C(=O)N(C)C3C(=O)N(C)C(Cc4ccc(O)c(c4)Oc4ccc(cc4)C3O)C(=O)NC(C)C(=O)NC(C)C(=O)N2C)cc1 (stereo not drawn) | 0.089µM* | / | / | 0.32µM*
O=C(C=Cc1ccccc1)c1cc(Br)ccc1O | -8% | / | / | -12%
CN[C@H]1C[C@H]2c3[nH]c4ccc(-c5ccc(OC)cc5)cc4c3CCN2C(=O)[C@H]1[C@H](C)O | 13µM* | / | / | ?
C#CCOCCOCCOCCNc1nc(N2CCN(C(=O)CCCCCCCCCCNC(=O)[C@H](CCCCN)n3cc(C[C@@H](C)CC)nn3)CC2)nc(N2CCN(C(=O)CCCCCCCCCCNC(=O)[C@H](CCCCN)n3cc(C[C@@H](C)CC)nn3)CC2)n1 | 11µM* | / | / | ?
COc1ccc(OC)c2c1sc(=NC(=O)c1cccc(N3C(=O)CCC3=O)c1)n2C | -2% | ? | 40µM* | 0%
Cc1ncc2c(c1CNS(=O)(=O)N(C)C)CCN(C(=O)c1ccc(-c3ccc(F)cc3)cc1)C2 | 2% | / | / | -9%
O=c1cc(-c2ccccc2Cl)oc2c(NS(=O)(=O)c3cc(Cl)cc(Cl)c3O)ccc(O)c12 | 13µM* | -16% | -39% | ?

Compound activity from PubChem.
